Experimental data as given in PubChem BioAssay AID1345083 (National Center for Advancing Translational Sciences (NCATS), 2018).
The whole screen tested about 94,000 compounds, of which about 6,200 (6.6%) were called active. Another 31% or so got no clear call; they are omitted. The full list was thinned out, with actives kept by preference. A number with no mark means an inactive call. The call rests on the fitted dose curve; in most records, active means well fitted inhibition curve with a large enough effect; inconclusive means small, poorly fitted or top-dose-only effect; inactive means flat fitted curve, though single readings scatter.

Assay: Cytotoxic Profiling in HEK 293 Cell Line of Diverse Libraries Using Quantitative High-Throughput Screening; further: nearly all actives have a fitted effect of over 60% in size
Details: HEK 293 viability, ATP luminescence (CellTiter-Glo), 48-72 h; series mostly up to 115 µM; activity change, negative = cytotoxicity: at the top concentration
Outline: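 Luminescence from cellular ATP, measured with CellTiter-Glo, indicates HEK 293 viability. Cells plated at 250 cells/well are treated with compound for 48 or 72 hr at 37 degree Celsius before reagent addition.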
On the % scale 0 is the no-effect control and ±100 the full control effect; potency means the concentration at half of the fitted maximal effect.

Structure (SMILES) | activity change, negative = cytotoxicity | Potency | outcome
CN1CCN(C(=O)C(C)(C)Oc2nn(Cc3cccc(Cl)c3)c3ccccc23)CC1 | – | 70.8 µM (active) | –
COc1ccc(-c2noc(-c3nnn4c3COC(c3ccc(OC)cc3)C4)n2)cc1 (stereo not given) | 17.9% | – | –
O=C(c1cnccn1)N1CCC2(COc3ncccc3[S+](=O)([O-])N2)C1 (stereo not given) | -22.4% | – | –
CCCN(CC1CCOC1)C(=O)Nc1cc(C)ccc1OC (stereo not given) | 4.73% | – | –
COc1ccc(CN2CCC3(CC(C(C)C)=NO3)C2)cc1 (stereo not given) | 3.43% [at 172 µM] | – | –
CCOC(=O)c1ccc(NC(=O)CCn2ccn3nc4c(c3c2=O)CCCC4)cc1 | -21.7% | – | –
Cc1nn2c(c1-c1ccnn1C(C)C)N(CC1CCOCC1)CCC2 | – | 44.7 µM (active) | –
COc1ccc(CCC(=O)N2CCCC(n3c(C)cnc3C3CCOCC3)C2)cc1 (stereo not given) | – | – | inactive
C1CCC(COCCc2noc(C3CNC3)n2)C1 | – | 6.31 µM (active) | –
Cc1cc(C(=O)N2C[C@@H](COCC(N)=O)[C@H](c3ccncc3)C2)c(C)o1 | -13.7% | – | –
CC(C)(C)c1ccnc(N[C@H]2CO[C@H]3[C@@H]2OC[C@H]3OC(=O)Nc2cccc(C(F)(F)F)c2)n1 | – | 39.8 µM (active) | –
COc1ccc(N2CC(COc3ccccc3)Oc3ncccc3[S+]2(=O)[O-])cc1 (stereo not given) | -26% [at 57.5 µM] | – | –
COCCOc1ncccc1-c1noc([C@@H]2CCCN2CC(C)(C)C)n1 | – | 63.1 µM (active) | –
N#Cc1cccc(C(=O)Nc2ccc([C@H]3OCC(=O)N(Cc4ccccc4)[C@@H]3CO)cc2)c1 | -23.9% | – | –
COc1ccc(NC(=O)Cn2c(C)ccc(NS(=O)(=O)c3ccccc3)c2=O)cc1 | -11.2% | – | –
CNC(=O)N1CCC(C2CCN(C(=O)C3CC=CC3)C2)CC1 (stereo not given) | -10.2% | – | –
CCN1CC2(CCN(C(=O)[C@H]3Cc4ccccc4CN3)CC2)CC1=O | -15% | – | –
Cc1noc(C)c1[S+](=O)([O-])N1CCC(C(=O)N2CCC(c3nc4ncccc4[nH]3)CC2)CC1 | 1.37% | – | –
COc1ccccc1Nc1ccnc(N2CCC(C(=O)NCc3cccc(Cl)c3)CC2)n1 | – | 39.8 µM (active) | –
COCc1ccc2c(c1)c(OC(C)(C)C(=O)NC1CCC(O)CC1)nn2Cc1cccnc1 (stereo not given) | -3.5% | – | –
COc1ccc(-c2ccc(C(=O)NCc3ccc(F)cc3)cc2)nn1 | -8.21% [at 172 µM] | – | –
Cc1cnc(-c2cccnc2)n1C1CCN(S(=O)(=O)c2cccc(F)c2)CC1 | -7.54% | – | –
O=C1CCN(C(=O)C2COc3ccccc3O2)CCOCCN1 (stereo not given) | -13.6% | – | –
Cc1ccc(C(=O)NC2CCN(c3cc(-c4cccs4)[nH]n3)C2)cc1 (stereo not given) | -25.9% | – | –
CCOCC(=O)N1CC(c2nc(CCOc3cccc(C)c3)no2)C1 | -25.3% | – | –

Structure (SMILES) | activity change, negative = cytotoxicity | Potency | outcome
COC[C@H]1CCCN1Cc1nc(C2(O)CCN(CC3CCCCC3)CC2)cs1 | -24.9% [at 172 µM] | – | –
Cn1cc(-c2ccsc2)c2nc(CN3CCNC(=O)C3)cn2c1=O | -1.38% [at 172 µM] | – | –
COc1ccccc1CNC(=O)c1nn(CC2CC2)c2c1CNCC2 | -11% | – | –
CC1(c2ccccc2)N(Cc2ncccn2)C(=O)OC12CCN(CCCc1ccccc1)CC2 (stereo not given) | -16.8% | – | –
COc1ccc(-n2nc(C3CCN(Cc4ccccn4)CC3)[nH]c2=O)cc1 | – | 12.6 µM (active) | –
CC1=C[C@@H](CN2CCN(CCO)CC2)[C@H](C(C)C)C[C@H]1Cc1nnc(-c2ccc(C)cc2)o1 | – | 31.6 µM (active) | –
CN1CCN(C2CCOC3(CCN(S(=O)(=O)c4cn(C)cn4)CC3)C2)CC1 (stereo not given) | 6.96% | – | –
CNc1nc(N2CC[C@H](N3CCN(C)CC3)[C@H](CCC(=O)O)C2)ncc1F | 3.05% | – | –
O=C(NCc1c[nH]c2ncccc12)c1ccccc1F | -18.3% [at 172 µM] | – | –
O=C(Nc1ccc(-c2nnc3n2CCCC3)cc1)c1ccccn1 | 0.901% | – | –
O=C(c1cccc(N2CCNC2=O)c1)N1CC(=O)N(C2CCCCC2)CC(OCc2ccccc2)C1 (stereo not given) | 21.7% | – | –
Cc1cccc(NC(=O)Cn2nc3n(c2=O)CCCC3)c1 | -3.69% | – | –
O=C(N[C@@H]1CN(Cc2cccnc2)C[C@H]1CO)c1cccnc1 | -8.4% | – | –
CNC(=O)c1cc(C)nc2onc(C3CCCN3C(=O)Cc3ccc(F)cc3)c12 (stereo not given) | -7.3% | – | –
CS(=O)(=O)N1CCCN(C(=O)CN2CCCCCC2)CCNC(=O)CC1c1ccccc1 (stereo not given) | -21.6% | – | –
COc1ccc(C(=O)NCCC2CCN(C(=O)Nc3cc(F)ccc3F)CC2)cc1 | -7.34% | – | –
O=C(NC[C@H]1O[C@@H](CO)[C@@H](O)[C@H]1N1CCOCC1)c1ccco1 | -4.16% [at 172 µM] | – | –
CCC(C(=O)NCCn1ccn2nc(-c3ccc(F)cc3)cc2c1=O)c1ccccc1 (stereo not given) | – | 20 µM (active) | –
CN(C)C(=O)N1CCCC(C(=O)N2CCC(N3Cc4cccn4C3=O)CC2)C1 (stereo not given) | -6.08% | – | –
CCCn1cc(C(=O)N2C[C@H](c3ccccc3)[C@@H](N)C2)c(C)n1 | 2.2% | – | –
O=C(NC1CCCN(c2cc(-c3ccc(F)cc3)[nH]n2)C1)c1ccc(Br)cc1 (stereo not given) | – | 39.8 µM (active) | –
O=C(NCc1ccccc1F)C1(c2ccc(Cl)cc2)CCOCC1 | -17.4% [at 172 µM] | – | –
CC(C)(C)c1cc(CC2(NCc3ccc(C#N)cc3)COC2)no1 | -28.2% [at 172 µM] | – | –
CCOc1ccc2c(n1)CCN(C(=O)Nc1ccc(OC)cc1C)C2 | -5.05% | – | –
Cc1onc(-c2cnn(C)c2NCc2ccc(C#N)cc2)c1C(=O)N1CCN(C)CC1 | -6.43% [at 172 µM] | – | –
